Screening results as filed in PubChem BioAssay.
MITF inh: human MITF inhibition, primary screen; actives 0.91% (n = 650,000); inhibition, % at 2.6 µM; AlphaScreen MITF homodimerization, bead proximity signal; O75030; in the data active means inhibition above about 50%
Target sequence (O75030 whole entry, looked up): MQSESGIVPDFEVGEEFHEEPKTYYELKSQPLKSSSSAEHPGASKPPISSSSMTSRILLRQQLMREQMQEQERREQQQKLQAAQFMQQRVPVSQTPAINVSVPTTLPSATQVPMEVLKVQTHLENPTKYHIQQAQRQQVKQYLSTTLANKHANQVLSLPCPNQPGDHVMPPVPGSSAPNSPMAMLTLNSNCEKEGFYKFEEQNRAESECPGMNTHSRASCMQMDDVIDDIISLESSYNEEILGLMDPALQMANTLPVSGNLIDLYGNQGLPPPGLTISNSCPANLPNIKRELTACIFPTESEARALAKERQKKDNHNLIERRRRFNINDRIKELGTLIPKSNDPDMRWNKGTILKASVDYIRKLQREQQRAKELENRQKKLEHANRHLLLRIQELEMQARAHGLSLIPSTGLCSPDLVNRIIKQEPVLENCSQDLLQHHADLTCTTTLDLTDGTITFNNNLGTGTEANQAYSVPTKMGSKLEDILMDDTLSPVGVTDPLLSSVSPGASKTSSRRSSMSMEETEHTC
GPR151 activ: activates the human receptor GPR151. PathHunter beta-arrestin GPR151 cells, luminescence. Q8TDV0. activation, % at 11.2 µM. actives 1% (n = 650,000); in the data active means activation above about 4.9%
TEAD-YAP inh: TEAD-YAP interaction inhibition; HEK-TIYL cells, TEAD-Gal4/YAP UAS-luciferase luminescence; inhibition, % at 9.12 µM; actives 1.4% (n = 640,000); AID 1259422; in the data active means inhibition above about 32%
FBW7 act: activators of human E3 ligase FBW7. AID 1259310. actives 0.13% (n = 650,000). AlphaScreen FBW7–phospho-cyclin E peptide binding, activator screen. normalized activity (activation), % at 26.1 µM. Q969H0; in the data active means normalized activity above about 1.9%;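 further: purified mutant Fbw7 with reduced substrate affinity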
Numbers stand for hits. An excerpt weighted towards active compounds, which were near 3.5% of everything screened.

`CCN(CC)c1ccc(/C=C/c2[nH]c(=O)[nH]c(=O)c2[N+](=O)[O-])c(OC)c1` gave MITF inh inactive, GPR151 activ inactive, TEAD-YAP inh inactive and FBW7 act inactive.
Screening COc1ccc(-c2c(C#N)c(N)n3c(nc4ccccc43)c2C#N)cc1OC returned MITF inh inactive, GPR151 activ inactive, TEAD-YAP inh inactive and FBW7 act inactive.
Cc1nc2ccccn2c1C(=O)N1CCN(c2cccc(C(F)(F)F)c2)CC1 was read as MITF inh inactive, GPR151 activ inactive, TEAD-YAP inh 58.4 and FBW7 act inactive.
Screening O=C1CCCN1CCn1cnc2c(NCc3cccnc3)nc(Cl)nc21 returned MITF inh inactive, GPR151 activ inactive, TEAD-YAP inh inactive and FBW7 act inactive.
For Cc1cnc(Nc2cccc(N(C)C)c2)nc1Nc1ccccc1 the results were MITF inh inactive, GPR151 activ inactive, TEAD-YAP inh 46 and FBW7 act inactive.
Screening O=C(c1cccc([N+](=O)[O-])c1)n1nc(-c2ccco2)nc1NCc1cccs1 returned MITF inh inactive, GPR151 activ inactive, TEAD-YAP inh inactive and FBW7 act inactive.
COc1cc(/C=N/Nc2nnc(C)c(=O)[nH]2)ccc1OC(C)C was read as MITF inh inactive, GPR151 activ inactive, TEAD-YAP inh inactive and FBW7 act inactive.
`O=C(NCC1CCCN(Cc2cccn2-c2ccccn2)C1)c1n[nH]c2ccccc12` (stereo unspecified) gave MITF inh inactive, GPR151 activ inactive, TEAD-YAP inh 70 and FBW7 act inactive.
Screening C=CCc1cc(C)ccc1OCC(O)Cn1c(C)nc2ccccc21 (stereo unspecified) returned MITF inh inactive, GPR151 activ inactive, TEAD-YAP inh 47 and FBW7 act inactive.
`Cc1cc(C)cc(Oc2nc3c(C)cccn3c(=O)c2/C=C(\C#N)C(=O)N2CCOCC2)c1` gave MITF inh inactive, GPR151 activ inactive, TEAD-YAP inh 37 and FBW7 act inactive.
Screening Cc1ncc(CO)c2cc(C(=O)Nc3ccccc3)c(=Nc3cccc(Cl)c3)oc12 returned MITF inh inactive, GPR151 activ inactive, TEAD-YAP inh inactive and FBW7 act inactive.
CCOc1cc(/C=C2\SC(N)=NC2=O)ccc1OCC(=O)NCc1ccccc1 was read as MITF inh inactive, GPR151 activ inactive, TEAD-YAP inh 32.5 and FBW7 act inactive.
For O=C(C1CCCC1)N1CCC(c2nc3c(nnn3Cc3ccccc3)c(=O)[nH]2)CC1 the results were MITF inh inactive, GPR151 activ inactive, TEAD-YAP inh inactive and FBW7 act inactive.
Screening CNCCCOc1c(C)cc(Cl)cc1Br returned MITF inh inactive, GPR151 activ inactive, TEAD-YAP inh inactive and FBW7 act inactive.
`Cc1cc2nc(-c3cccc(N)c3C)oc2cc1C` gave MITF inh inactive, GPR151 activ inactive, TEAD-YAP inh 89.1 and FBW7 act inactive.
For CCC(C)c1ccc(OCCCNCCO)cc1 (stereo unspecified) the results were MITF inh inactive, GPR151 activ inactive, TEAD-YAP inh 40.2 and FBW7 act inactive.
For Cc1ccc(C(=O)c2cc([N+](=O)[O-])ccc2N2CCOCC2)cc1 the results were MITF inh inactive, GPR151 activ inactive, TEAD-YAP inh inactive and FBW7 act inactive.
For O=[N+]([O-])c1ccc(Oc2ccccc2O)c2c1no[n+]2[O-] the results were MITF inh 66, GPR151 activ inactive, TEAD-YAP inh inactive and FBW7 act inactive.
Screening OCCNc1nc(N2CCN(c3ccccn3)CC2)nc2c1ncn2-c1ccsc1 returned MITF inh inactive, GPR151 activ inactive, TEAD-YAP inh 50.9 and FBW7 act inactive.
Screening CCOC(=O)C1CCN(c2ccc([N+](=O)[O-])cc2C(=O)Nc2cc(OC)cc3cccnc23)CC1 returned MITF inh inactive, GPR151 activ inactive, TEAD-YAP inh inactive and FBW7 act 2.1.
`CC(C)(C)c1ccc(C(=O)O/N=C(\N)c2ccncc2)cc1` gave MITF inh inactive, GPR151 activ inactive, TEAD-YAP inh inactive and FBW7 act inactive.
For CSc1ccc(/C=C2\C(=O)ON=C2C)cc1 the results were MITF inh 79, GPR151 activ inactive, TEAD-YAP inh inactive and FBW7 act inactive.
`Cc1onc(-c2c(Cl)cccc2Cl)c1C(=O)Nc1nc2ccc([N+](=O)[O-])cc2s1` gave MITF inh inactive, GPR151 activ inactive, TEAD-YAP inh 49.1 and FBW7 act inactive.
`CCCCC[C@H](O)/C=C/[C@H]1CC[C@@H](O)[C@@H]1CCCCCCC(=O)O` gave MITF inh inactive and GPR151 activ inactive.
O=C(Cn1cnc([N+](=O)[O-])n1)Nc1nncs1 was read as MITF inh inactive, GPR151 activ inactive, TEAD-YAP inh inactive and FBW7 act inactive.
Screening CCOc1cc(/C=C2/SC(=S)N(C)C2=O)cc(Br)c1O returned MITF inh inactive, GPR151 activ inactive, TEAD-YAP inh inactive and FBW7 act inactive.
`CCS(=O)(=O)c1ncc(Cl)c(C(=O)Nc2cccc(Cl)c2)n1` gave MITF inh inactive, GPR151 activ inactive, TEAD-YAP inh 95 and FBW7 act inactive.
O=C1CCCN1CCCNc1nc(N2CCOCC2)nc2c1ncn2-c1ccccc1 was read as MITF inh inactive, GPR151 activ inactive, TEAD-YAP inh 67 and FBW7 act inactive.
O=C(Nc1ccc(Oc2ccccc2)cc1)c1ccc(F)c(S(=O)(=O)NCCc2ccccc2)c1 was read as MITF inh inactive, GPR151 activ inactive, TEAD-YAP inh 40 and FBW7 act inactive.
For COc1ccccc1CN[C@H]1C[C@H]2C(=O)N[C@H](CO)C(=O)N2C1 the results were MITF inh inactive, GPR151 activ inactive, TEAD-YAP inh inactive and FBW7 act inactive.
`CCc1cccc(C)c1NC(=O)C(C)C` gave MITF inh inactive, GPR151 activ inactive, TEAD-YAP inh inactive and FBW7 act inactive.
`COc1ccccc1N1CCN(c2c(-c3ccc(C)cc3)c(=O)c2=O)CC1` gave MITF inh inactive, GPR151 activ inactive, TEAD-YAP inh 71 and FBW7 act inactive.
`OCCNc1c2ccccc2nc2ccccc12` gave MITF inh inactive, GPR151 activ inactive, TEAD-YAP inh 71 and FBW7 act inactive.
O=C(CSc1nncn1-n1cccc1)Nc1nccs1 was read as MITF inh inactive, GPR151 activ inactive, TEAD-YAP inh inactive and FBW7 act inactive.
`CCOC(=O)C(=O)NC(Cc1ccccc1)c1ccccc1` (stereo unspecified) gave MITF inh inactive, GPR151 activ inactive, TEAD-YAP inh inactive and FBW7 act inactive.
Oc1ccc([C@H]2Oc3cc(O)cc(O)c3C[C@H]2O)cc1 was read as MITF inh inactive, GPR151 activ inactive, TEAD-YAP inh inactive and FBW7 act inactive.
Cc1ccn2cc(-c3ccc(Cl)cc3)nc2c1 was read as MITF inh inactive, GPR151 activ inactive, TEAD-YAP inh 78 and FBW7 act inactive.
`C[C@@H](OCc1ccccc1)[C@@H]1NC(=O)[C@H]2CN(C(=O)c3ccccc3Cl)CCN2C1=O` gave MITF inh inactive, GPR151 activ inactive, TEAD-YAP inh inactive and FBW7 act inactive.
